± gives the standard deviation of the averaged measurements. In all, about 25,000 sequences were measured (“ln(normalized median fluorescence intensity)”: median about 8.9, highest 2% from about 10 on). This is one part of a sample in which the highest values are shown more often than they occur.
System: PfAP2-LT AP2 domain (GST-tagged)
Test: gcPBM binding intensity (ln(normalized median fluorescence intensity)); higher = stronger DNA binding
Procedure, shortened: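 An Agilent 4 × 180k array carrying primer-extended double-stranded 36-bp intergenic genomic probes and negative controls received GST-tagged P. falciparum DNA-binding domains expressed in E. coli, about 25 μg on average, for 1 h. The binding buffer contained 1× PBS, 1% milk, 0.2 mg/ml BSA, 0.5% salmon testes DNA and 0.03% Triton X-100. Binding intensity is the top Masliner-normalised natural-log median intensity across replicate spots of either probe orientation, read after Alexa488 anti-GST antibody staining and a 488 nm scan.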

Sequence | gcPBM binding intensity (ln)
AAAAAAAAAAAACACACACACACACTAATATATAAA [CACACA_site8302] | 10.3 ± 0.35
TGAACAACTATTACTGCACACATTCTTACACTATAT [CACACA_site4533] | 9.41 ± 0.45
TTTTCTAAATTAATAATACACACTTGCTAAAATCAT [CACACA_site3207] | 8.47 ± 0.46
CAACAACAAAAAAAAAAATAATAATAATAAAAAATA [TGCATGCA_negctrl_site271] | 8.71 ± 0.5
TATATATATATATATACACACACACCCACCAAAGCG [CACACA_site7904] | 10.02 ± 0.021
ATAATACGAATTTGTAGTACATTTATAATAACATGA [XGTACX_site2614] | 8.65 ± 0.38
AAATATAAAAATAGCACACATATATACCTATATATA [CACACA_site4204] | 8.99 ± 0.38
CAAGAAAAGAAACACACACACATATATATATATATA [CACACA_site3881] | 10.4 ± 0.28
ATTTTTTTTTTTTTTTTTCATTTTTTTTTTTTTTTT [CACACA_negctrl_site1204] | 8.62 ± 0.54
AACACGCGCAGACACACACACACACCCACATATATA [CACACA_site2205] | 10.3 ± 0.27
TTTTTTTTAGTATGAACACACATATAGATTATAAAA [CACACA_site7391] | 8.35 ± 0.41
TAAATAAATACATACACACACATACAGATATATATA [CACACA_site5690] | 9.62 ± 0.26
TACAAATATGGACACACACACATATTTATATTTATA [CACACA_site6420] | 9.73 ± 0.4
TTTTTTTTTTTTTGATGTACTTATTTAATAAGATAT [XGTACX_site376] | 8.38 ± 0.47
AGTAATTTAAGGAATACACACAAGAAAAAAATAAGA [CACACA_site6177] | 9.13 ± 0.61
AACAGAATAATACTAAATGAACGATTTCTCTTTATG [GTGCAC_negctrl_site376] | 8.6 ± 0.51
AAAAGATAATTATGCACACACACACCCAGACACAAC [CACACA_site5428] | 10.34 ± 0.021
AATAAATATAAATAAATAAATATATATATATATTTG [CACACA_negctrl_site1486] | 8.56 ± 0.4
CCATAAAAAGGATACACACACACACCGACATATATA [CACACA_site4653] | 10.2 ± 0.23
CAAAAAAACAAACACACACACACACCCATATATATA [CACACA_site3653] | 10.25 ± 0.085
CATATACACCAACACACACACACACCCACAAAAAAA [CACACA_site496] | 10.1 ± 0.27
AGAATAAAAAGGAACACACACACACCCATATATATA [CACACA_site3590] | 10.1 ± 0.5
CACAAAAAAAATTATACACACACACCCATATATATA [CACACA_site8255] | 9.82 ± 0.11
TTTAGAGAAGTCAAGTGTACATATAAAATAATTCAC [XGTACX_site4997] | 8.65 ± 0.35

Sequence | gcPBM binding intensity (ln)
CATAGATACATACACGCACACACATATATATATATA [CACACA_site13] | 10.2 ± 0.17
ATAATATGAAAACACACACACACACTAATAAAAAAA [CACACA_site8617] | 10.3 ± 0.16
TACCTATACAGACACACACACACACGCCCACAAAAA [CACACA_site6375] | 10.2 ± 0.37
ATTATGCACGGACACACACACACACCCCTAAAAAAT [CACACA_site5426] | 10.1 ± 0.32
TTACACTAAATATGTTCACACATTTTTTCCATCATA [CACACA_site4647] | 8.79 ± 0.45
CCCCATATAATGAACACACACACTCCTCATAATTAA [CACACA_site628] | 10.33 ± 0.099
TATATATATATACCAACACACATACATATATATATA [CACACA_site8530] | 9.38 ± 0.14
AAAAAAAATACATACACACACACACCCACATATATA [CACACA_site3561] | 10.13 ± 0.05
GTTAATTTTTGTATAGTGCAAAAATATAATAGTATG | 8.64 ± 0.48
AACAGACATAGAAACACACATACATACATACATACA [CACACA_site2479] | 9.53 ± 0.65
GATGGATTTATTTAAAGTACATATTTAAAAAACTGT [XGTACX_site7567] | 8.51 ± 0.49
ATATATATATATATATGTACACACATCAATCATATT [XGTACX_site4005] | 9.96 ± 0.33
AAAAATAACATATAAACACACATATAGATTTATATA [CACACA_site7738] | 8.94 ± 0.37
AGGAACATTTACGCCCCACACACCTACCAACAAAAA [CACACA_site3827] | 9.59 ± 0.23
ATATGAAGTATCGAATTAAGGGCAACAAATAAATTA [CACACA_negctrl_site1116] | 8.76 ± 0.57
AGGCACACAAACATATGTACACATATATATATATAT [XGTACX_site4723] | 10.21 ± 0.078
AATGAACAGACGAGCACACACACACCCATATATATA [CACACA_site1018] | 10.1 ± 0.16
TTCTTTTTAAATTACACACACATATATATATGTATA [CACACA_site3515] | 9.32 ± 0.41
TATACCTTTTTATTCACACATATATGTCATATGTCA [CACACA_site5423] | 9.28 ± 0.5
ATAAAAATTTAAAAAGAACACACGAAAGAAGGACTT [CACACA_site3929] | 9.01 ± 0.53
AAAAAAATAAAACACACACACAAAAAAATAAAAATA [CACACA_site465] | 9.56 ± 0.3
AATATAAATAAAAACACACACAATGGTACCTATATA [CACACA_site7688] | 9.3 ± 0.39
ATATATATATATTCCACACACACACCCAAAAAAAAA [CACACA_site3649] | 9.745 ± 0.05
ATACGACAAATATAAAGTACAAGCTTGGTTTTTATA [XGTACX_site8103] | 8.88 ± 0.59

Reference: the supplement of paper PMC11417369
